Drawing on PubChem BioAssay AID1788 (Vanderbilt High Throughput Screening Facility, 2009), this text covers inhibition for one molecule.

The subject of the test is Rolipram (rat). In words: PubChem AID 1788. Conditions: MDS Pharma lead profiling panel, radioligand binding, at 10 µM, stronger effect = higher value.

The inhibition is the change of the read-out against control, counted positive when it falls.

A number with no mark means an inactive call. The rule behind the calls is not given here.

In the case of `CCOC(=O)N1CCC(NCCNC(=O)c2ccccc2C)CC1`, the inhibition is -2%.
